Measurements taken from PubChem BioAssay AID2315 (National Center for Advancing Translational Sciences (NCATS), 2010).
Screen size: about 290,000 compounds; about 27,000 (9.3%) were called active. This is one part of a sample in which actives are shown more often than they occur. Rule as the data show it: active = inhibition mostly above about 28% (no sharp cut-off); inactive = mostly below about 43%.

Assay: A qHTS for Small Molecule Inhibitors of Shiga Toxin; also: 0% is about no effect
Conditions: Vero cells, Shiga toxin protein synthesis inhibition reporter; at 38.7 µM, hits give high values

| SMILES | inhibition |
| --- | --- |
| c1ccc(-c2nccc(-c3ccc(-n4cnc5ccccc54)cc3)n2)nc1 | -13.3% (inactive) |
| Cc1ccc(-n2c(C)cc(C(=O)CSc3nnc4ccccn34)c2C)cc1 | 48.6% (active) |
| O=C(Nc1ccncc1)c1ccccc1[N+](=O)[O-] | 5.85% (inactive) |
| NC(=O)Cc1ccc2sc(-c3ccccc3)nc2c1 | 79.9% (active) |
| CCN1/C(=C/C(=S)Nc2ccccc2)Sc2ccccc21 | 62.5% (active) |
| O=C(c1ccccc1F)N(Cc1ccccc1)Cc1ccccc1 | 18% (inactive) |
| O=C(Cc1coc2ccc3ccccc3c12)NCc1cccs1 | 1.44% (inactive) |
| O=C(NCCN1CCOC1=O)C1CCC(=O)N(CCc2ccc(Cl)cc2)C1 (centres undefined) | -3.56% (inactive) |
| O=C(CSC1=Nc2ccccc2C2=NC(CC(=O)NCc3ccco3)C(=O)N12)NCc1ccco1 (centres undefined) | -3.74% (inactive) |
| CCCCCNC(=O)Cc1ccc(OC)cc1 | 35.5% (inactive) |
| O=C1C(=O)N(CCCN2CCOCC2)C(c2ccc([N+](=O)[O-])cc2)/C1=C(\O)c1ccc2c(c1)OCCO2 (centres undefined) | 22.5% (inactive) |
| N/C(=N\OC(=O)Cc1ccccc1[N+](=O)[O-])c1ccc(Br)cc1 | 49% (inactive) |
| S=c1[nH]c(-c2cccs2)cn1-c1ccccc1 | 58.2% (active) |
| CC(=O)NCCc1ccc(S(=O)(=O)Nc2ccc(C)c(S(=O)(=O)N3CCOCC3)c2)cc1 | -1.5% (inactive) |
| CS(=O)(=O)c1ccc2nc(NC(=O)CN3CCCCCC3)sc2c1 | 18.3% (inactive) |
| CC(NC(=O)COC(=O)c1ccc2c(c1)OCO2)c1ccccc1 (centres undefined) | 17.4% (inactive) |
| Cc1cc(C(=O)NCCCc2ccccc2)no1 | 35.8% (active) |
| CC(C)Cc1cc(C(=O)Nc2cc(Br)ccc2O)no1 | 85.5% (active) |
| O=C(Nc1ccccc1C(=O)N1CCCCCC1)c1ccccc1Cl | -4.45% (inactive) |
| O=C(CCn1c(SCC(=O)c2ccccc2)nc2ccccc2c1=O)NCc1ccc(F)cc1 | -27.4% (inactive) |
| CCCCC[C@H]1CN(C2CCCCC2)C(=O)[C@@H]1CC(=O)NCc1ccc(OC)cc1 | -2.81% (inactive) |
| COc1ccc(C(=O)CSc2nccc(=O)[nH]2)cc1 | 11% (inactive) |
| COC(=O)c1sc(N2CCN(Cc3ccccc3)CC2)nc1N | -8.35% (inactive) |
| Cc1ccsc1C(=O)N[C@@H](C)c1nnc2ccccn12 | -1.3% (inactive) |
| O=C(c1ccc(S(=O)(=O)N2CCCC2)cc1)N1CCN(c2ccccc2F)CC1 | -13.1% (inactive) |
| Nc1ccc(C(=O)Nc2ccccc2N)cc1 | 46.6% (inactive) |
| Cc1ccc(NC(=O)C2CCCN2C(=O)OCc2ccccc2)cc1C (centres undefined) | -4.8% (inactive) |
| COC(=O)c1c(NC(=O)COc2ccc(Cl)cc2Cl)sc2c1CC(C)(C)NC2(C)C | -5.3% (inactive) |
| O=C(CCS(=O)(=O)c1ccc(Br)cc1)NCCc1ccc(Cl)cc1 | -14.4% (inactive) |
